Assay outcomes deposited in PubChem by National Center for Advancing Translational Sciences (NCATS).
TDP1 block = TDP1 (human) enzyme inhibition; hit rate 0.28% among 350,000; Potency, µM (top dose mostly 130 µM), hits mostly inhibitors; Q9NUW8; recombinant TDP1, AlphaScreen DNA substrate cleavage; AID 485290; note: nearly all actives have a fitted effect of over 40% in size
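Tdp1 1 nM final; 15 min RT w/ cpd; substrate 15 nM, 5 min; beads 10 ug/ml, 10 min; AlphaScreen read. Neg ctrl: no enzyme.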
TDP1 cell noCPT = qHTS for Inhibitors of human tyrosyl-DNA phosphodiesterase 1 (TDP1): qHTS in cells in absence of CPT; DT40 Tdp1-/- hTDP1 cells, no CPT, ATP luminescence, 48 h; Potency, µM (doses to about 46.2 µM), hits mostly inhibitors; hit rate 15% among 420,000; note: nearly all actives have a fitted effect of over 55% in size
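A cellular qHTS used chicken DT40 cells lacking endogenous Tdp1 but carrying stably transfected human TDP1. Compounds were applied without camptothecin, and cell growth kinetics were judged by ATP-dependent luminescence after ≥48 hr.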
VP16 counter = Gal4-VP16 reporter inhibition counter-screen | Drosophila S2 Gal4-VP16 UAS-luciferase, luminescence, 20 h | Potency, µM (titrated, usually from 53.6 µM), usual class: inhibitors | hit rate 3.5% among 310,000;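 note: Gal4-VP16 expression switched on by copper sulfate through the metallothionein promoter; nearly all actives have a fitted effect of over 50% in size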
RORg inh = inhibitors of mouse ROR gamma transcriptional activity; Drosophila S2 Gal4-RORgamma UAS-luciferase reporter, 20 h; P51450; Potency, µM (doses to about 53.6 µM), actives largely listed as inhibitors; hit rate 5.4% among 310,000; AID 2551; note: nearly all actives have a fitted effect of over 60% in size
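Read-out: Photinus luciferase luminescence; inhibitors lower reporter signal. Insect Schneider cells with Gal4-ROR gamma fusion under metallothionein promoter, UAS reporter; 700 uM final copper sulfate induction, 20 hr, ambient temperature.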
DT40 TDP1 CPT = growth inhibition of DT40 Tdp1-/-;hTDP1 cells with camptothecin (screen for TDP1 inhibitors); AID 686979; hit rate 12% among 420,000; Potency, µM (doses to about 46.2 µM), usual class: inhibitors; chicken DT40 Tdp1-/-;hTDP1 cells + 20 nM CPT, ATP luminescence, 48 h; note: nearly all actives have a fitted effect of over 55% in size
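Cell growth measured by CellTiter-Glo luminescence after a minimum 48 h, 37 C compound exposure with 20 nM CPT in Tdp1-knockout DT40 cells stably expressing hTDP1, seeded 400/well; qHTS titration format.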
Hits are given with their value; 0 = inactive; ? = inconclusive; - = no result given. Only some compounds are listed: those with a hit (about 19% of all), similar ones and a draw of the others. Calls come from the whole dose curve; as a rule, active = well fitted curve in the direction sought with a large enough effect; inconclusive = small, poorly fitted or top-dose-only effect, or another doubt; inactive = no such curve, though single readings can be large; an effect the other way counts as inactive or inconclusive.

SMILES | TDP1 block | TDP1 cell noCPT | VP16 counter | RORg inh | DT40 TDP1 CPT
CC1CCN(S(=O)(=O)c2ccc(C(=O)OC(C)C(=O)N(C)C3CCCCC3)cc2)CC1 (stereo not given) | 0 | 25.9µM | - | - | ?
CC1(C)CC2CC(C)(CN2S(=O)(=O)c2ccccc2[N+](=O)[O-])C1 (stereo not given) | 0 | 21µM | - | - | 21µM
COc1cc(NC2=CC(=O)CC(C)(C)C2)cc(OC)c1 | 0 | 0 | 0 | 0 | ?
COC(=O)c1ccc(C2Nc3cccc4cccc(c34)N2)cc1 | 0 | 9.2µM | 0 | 0 | 8.2µM
O=C(NC(=S)Nc1cnc2ccccc2c1)c1ccccc1 | 0 | 0 | ? | 5.62µM | 0
Cc1cn2c(=O)c(S(=O)(=O)Nc3ccc(F)cc3F)c(C)nc2s1 | 0 | ? | - | - | 0
C[C@@]12C(=O)Nc3ccc(Cl)cc3C(=O)N1[C@H]1c3ccccc3OC[C@@H]1[C@@H]2c1ccccc1 | 0 | ? | - | - | ?
O=c1c(CCc2ccccc2)nc2cncnc2n1Cc1ccc(F)cc1 | - | ? | 0 | 0 | ?
COc1ccc(N(C(=O)Cc2cccs2)C(C(=O)NC2CCCCC2)c2cccn2C)cc1OC (stereo not given) | 0 | 0 | 0 | 0 | 0
CCc1ccccc1NC(=O)CCN1C(=O)C2CC=CCC2C1=O (stereo not given) | 0 | 0 | 0 | 0 | 0
CCOC(=O)c1c(NC(=O)CSc2c[nH]c3ccccc23)sc2c1CCC2 | 0 | 13µM | 0 | 0 | ?
COc1ccc(C2=NN(C(=O)c3ccccc3)C(c3ccccc3)C2)c(O)c1 (stereo not given) | - | 18µM | 0 | 0 | ?
Cc1onc(-c2ccccc2)c1C(=O)NC(=S)NNC(=O)c1ccccc1O | 0 | 3.26µM | 0 | 0 | 3.66µM
Cc1nc2c(c(C)nn2-c2ccccc2)c(C)c1CCC(=O)Nc1ccccc1 | 0 | 0 | - | - | 0
CCc1c(C)nc2c(-c3ccccc3)c(C)[nH]n2c1=O | 0 | 0 | ? | 11µM | 0
Cc1cccc(Cn2c(C(C)(C)C)cc3cccnc32)c1 | 0 | 21µM | 0 | 0 | ?
O=c1cc(N2CCCCC2)[nH]c(=O)n1C1CCCCC1 | - | 0 | 0 | 0 | 0
C=CCOn1c(=O)c(-c2ccc(C)cc2)[n+]([O-])c2ccccc21 | - | 0 | 0 | 0 | 0
Cc1ccccc1-n1c(-c2csc3ccccc23)n[nH]c1=S | 0 | ? | ? | 1.1µM | 0
Cc1ccc(C)c(N2CCN(S(=O)(=O)c3ccc(-c4cnc(C5CC5)o4)cc3)CC2)c1 | 0 | 9.2µM | - | - | 15µM
CC(=O)N1N=C(c2ccco2)CC1c1ccc(C)cc1 (stereo not given) | 0 | ? | 0 | 0 | 0
CC(C)C1C(=O)N(Cc2cn(CCC3OCCO3)nn2)CCS(=O)(=O)N1Cc1ccc(-c2ccc(F)nc2)cc1 (stereo not given) | - | 16µM | - | - | ?
Cc1cc(C)n2c(SCC(=O)NCc3ccc4c(c3)OCO4)nnc2n1 | - | 0 | 0 | 0 | 0
COC(=O)C1=C(C)NC(=O)CC1c1ccc(F)c(Br)c1 (stereo not given) | 0 | 0 | 0 | 0 | 0
C/C(CC(=O)c1ccccc1)=N\NC(=O)CC#N | 0 | 0 | ? | 4µM | 0
SMILES | TDP1 block | TDP1 cell noCPT | VP16 counter | RORg inh | DT40 TDP1 CPT
COc1cc(/C=C/C(=O)O)cc(S(=O)(=O)Nc2cc(C(F)(F)F)ccc2N2CCOCC2)c1OC | 0 | 0 | - | - | 0
O=C(NCCn1cc(SCc2ccccc2Cl)c2ccccc21)c1cccs1 | 0 | ? | - | - | 23µM
CN(c1ccc(C(=O)N/N=C/c2cccc([N+](=O)[O-])c2)cc1)S(=O)(=O)c1ccccc1 | - | ? | 0 | ? | 8.2µM
Cc1cccc(NC(=S)Nn2cnnc2)c1C | 0 | 0 | ? | ? | 0
C/C(=N\NC(=O)c1ccc(CN(C)S(=O)(=O)c2ccc(C)cc2)cc1)c1ccc(OC(F)F)cc1 | 0 | 1.5µM | ? | ? | ?
Cn1c(=O)c2cc(NC(=O)NCCc3ccccc3)ccc2n1Cc1ccccc1 | - | ? | - | - | 0
COC(=O)CN(C)C(=O)c1ccc(OC)c(OC2CCN(C(C)C)CC2)c1 | - | 0 | 0 | 0 | 0
CCC(CO)Nc1ncnc2c1cnn2-c1ccc(Cl)cc1 (stereo not given) | 0 | 0 | 0 | 0 | 0
